From PubChem BioAssay (EPA / NIEHS) come the findings set out here.

Read-out in assay [1]: Transforming growth factor beta 1 (TGFb1), TGFB1 (gene 7040)
Kind of assay: BSK_KF3CT_TGFb1: BioMAP Diversity Plus: KF3CT Assay for Transforming growth factor beta 1 (TGFb1) Biomarker Activity (AID 2283072). The following applies: primary human keratinocytes with fibroblasts; actives raise or lower the signal. In outline: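 ELISA quantifies TGF-b1 at 24 h post-dose in a primary human skin co-culture of keratinocytes and fibroblasts, with gain or loss judged against DMSO. Parallel SRB total-protein staining flags overt cytotoxicity.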

Read-out in assay [2]: C-C motif chemokine 2 (Homo sapiens) (UniProt P13500)
Briefly: BSK_KF3CT_MCP1: BioMAP Diversity Plus: KF3CT Assay for Monocyte Chemoattractant Protein 1 (MCP1/CCL2) Biomarker Activity (AID 2283073). The following applies: primary human keratinocytes with fibroblasts; actives raise or lower the signal. In a few lines:
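Human keratinocyte plus foreskin fibroblast primary co-culture exposed to chemical for 24 h. MCP-1 levels measured by ELISA. Bidirectional curve fitting relative to DMSO negative control as baseline.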

Read-out in assay [3]: Matrix Metallopeptidase 9 (MMP9), MMP9 (gene 4318)
Kind of assay: BSK_KF3CT_MMP9: BioMAP Diversity Plus: KF3CT Assay for Matrix Metallopeptidase 9 (MMP9) Biomarker Activity (AID 2283074). The following applies: primary human keratinocytes with fibroblasts; actives raise or lower the signal. In outline:
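ELISA read-out of MMP-9 at 24 h post-dosing in a co-culture of human skin keratinocytes and foreskin fibroblasts. Gain or loss of signal was fitted in both directions against DMSO.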

Read-out in assay [4]: urokinase plasminogen activator (uPA), PLAU (gene 5328)
Briefly: BSK_KF3CT_uPA: BioMAP Diversity Plus: KF3CT Assay for urokinase plasminogen activator (uPA) Biomarker Activity (AID 2283075). As to conditions: primary human keratinocytes with fibroblasts; actives raise or lower the signal. In a few lines: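 Skin co-culture (keratinocytes + foreskin fibroblasts), human primary; 24 h post-dose; uPA by ELISA; gain/loss fit vs DMSO baseline.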

Read-out in assay [5]: CD40, CD40 (gene 958)
Kind of assay: BSK_LPS_CD40: BioMAP Diversity Plus: LPS Assay for CD40 Biomarker Activity (AID 2283076). The following applies: primary human HUVEC with PBMC; actives raise or lower the signal. In a few lines:
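Primary human umbilical vein endothelial cells co-cultured with peripheral blood mononuclear cells, LPS-stimulated, were dosed with chemical and read 24 h later. CD40 levels were measured by ELISA and fitted bidirectionally against DMSO as negative control and baseline.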

Read-out in assay [6]: E-selectin (Homo sapiens) (UniProt P16581)
Briefly: BSK_LPS_Eselectin: BioMAP Diversity Plus: LPS Assay for Eselectin Biomarker Activity (AID 2283077). As to conditions: primary human HUVEC with PBMC; actives raise or lower the signal. In a few lines:
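Human umbilical vein endothelial cells co-cultured with peripheral blood mononuclear cells under LPS stimulation; E-selectin measured by ELISA 24 h after chemical dosing. Activity fitted bidirectionally against DMSO as negative control and baseline.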

Read-out in assay [7]: Interleukin-8 (IL8), CXCL8 (gene 3576)
Briefly: BSK_LPS_IL8: BioMAP Diversity Plus: LPS Assay for Interleukin-8 (IL8) Biomarker Activity (AID 2283078). As to conditions: primary human HUVEC with PBMC; actives raise or lower the signal. In outline:
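Human umbilical vein endothelial cells co-cultured with PBMC were stimulated with LPS; IL-8 levels were measured by ELISA 24 h after chemical dosing. Activity was fitted bidirectionally against DMSO as negative control and baseline.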

Assay [8] in a line: BSK_LPS_SRB: Viability Assessment in the BioMAP Diversity Plus: LPS Assay (AID 2283079).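 Note: total protein by sulforhodamine B absorbance as a cytotoxicity measure; measured one day after compound addition.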 As to conditions: primary human HUVEC with PBMC. In outline: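 Human umbilical vein endothelial cells co-cultured with PBMC (LPS system) were dosed for 24 h. Total protein was stained with 0.1% sulforhodamine B after 10% TCA fixation, read at 560 nm, and fitted bidirectionally against DMSO baseline.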

Read-out in assay [9]: Interleukin-1 alpha (IL1a), IL1A (gene 3552)
Briefly: BSK_LPS_IL1a: BioMAP Diversity Plus: LPS Assay for Interleukin-1 alpha (IL1a) Biomarker Activity (AID 2283080). The following applies: primary human HUVEC with PBMC; actives raise or lower the signal. In a few lines: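 Human umbilical vein endothelial cells co-cultured with peripheral blood mononuclear cells were LPS-stimulated and exposed to test chemicals for 24 h. IL-1 alpha was quantified by ELISA, with bidirectional curve fitting against DMSO as the negative control and baseline.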

Read-out in assay [10]: Monocyte Chemoattractant Protein-1 (MCP1), CCL2 (gene 6347)
Briefly: BSK_LPS_MCP1: BioMAP Diversity Plus: LPS Assay for Monocyte Chemoattractant Protein-1 (MCP1) Biomarker Activity (AID 2283081).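 For AC50: co-culture stimulated with LPS; secreted MCP-1 protein quantified by ELISA in culture supernatant.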 As to conditions: primary human HUVEC with PBMC; actives raise or lower the signal. In a few lines: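 HUVEC plus PBMC co-culture (human primary cells, LPS system) exposed to test chemical for 24 h; MCP-1 measured by ELISA. Bidirectional curve fitting against DMSO baseline; parallel SRB total-protein staining flags overt cytotoxicity.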

Assay [11] is described as follows: BSK_LPS_PGE2: BioMAP Diversity Plus: LPS Assay for Prostaglandin E2 (PGE2) Biomarker Activity (AID 2283082).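 For AC50: secreted prostaglandin E2 measured by ELISA in LPS-stimulated co-culture.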 The following applies: primary human HUVEC with PBMC; actives raise or lower the signal. In outline:
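PGE2 release measured by ELISA in an LPS-activated co-culture of human umbilical vein endothelial cells and peripheral blood mononuclear cells, read at 24 h post-dosing. DMSO served as baseline for bidirectional curve fitting.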

Read-out in assay [12]: Macrophage colony-stimulating factor (MCSF), CSF1 (gene 1435)
Kind of assay: BSK_LPS_MCSF: BioMAP Diversity Plus: LPS Assay for Macrophage colony-stimulating factor (MCSF) Biomarker Activity (AID 2283083). As to conditions: primary human HUVEC with PBMC; actives raise or lower the signal. In outline: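 Human umbilical vein endothelial cells co-cultured with peripheral blood mononuclear cells were exposed to compound for 24 h. M-CSF levels were measured by ELISA, and bidirectional curve fitting used DMSO as the negative control and baseline.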

Read-out in assay [13]: Tissue Factor, F3 (gene 2152)
Briefly: BSK_LPS_TissueFactor: BioMAP Diversity Plus: LPS Assay for Tissue Factor Biomarker Activity (AID 2283084). The following applies: primary human HUVEC with PBMC; actives raise or lower the signal. In outline: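 Human umbilical vein endothelial cells co-cultured with peripheral blood mononuclear cells were dosed and stimulated with LPS. Cell-surface CD142 was quantified by ELISA at 24 h. Activity was fitted bidirectionally against DMSO baseline.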

Read-out in assay [14]: Tumor necrosis factor (Homo sapiens) (UniProt P01375)
Briefly: BSK_LPS_TNFa: BioMAP Diversity Plus: LPS Assay for Tumour Necrosis Factor alpha (TNFa) Biomarker Activity (AID 2283085).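 For AC50: TNFa protein level quantified by ELISA in the co-culture.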 As to conditions: primary human HUVEC with PBMC; actives raise or lower the signal. In outline: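 TNFa was quantified by ELISA in LPS-activated co-cultures of human endothelial cells and PBMC, 24 h post-dosing. Both increases and decreases versus DMSO were fitted.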

Read-out in assay [15]: Vascular cell adhesion molecule 1 (VCAM1), VCAM1 (gene 7412)
Briefly: BSK_LPS_VCAM1: BioMAP Diversity Plus: LPS Assay for Vascular cell adhesion molecule 1 (VCAM1) Biomarker Activity (AID 2283086). The following applies: primary human HUVEC with PBMC; actives raise or lower the signal. In outline: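 VCAM-1 quantified by ELISA in an LPS-activated co-culture of human endothelial cells and peripheral blood mononuclear cells, read 24 h post-treatment. Fitted in both directions versus DMSO; parallel SRB staining flags overt cytotoxicity.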

Read-out in a further assay: CD38, CD38 (gene 952)
Kind of assay: BSK_SAg_CD38: BioMAP Diversity Plus: SAg Assay for CD38 Biomarker Activity (AID 2283087). The following applies: primary human HUVEC with PBMC; actives raise or lower the signal. In a few lines:
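CD38 quantified by ELISA (fluorescence) in a superantigen-activated endothelial cell–PBMC co-culture at 24 h post-dose. Activity fitted in both directions relative to DMSO; parallel SRB and Alamar Blue cytotoxicity read-outs.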

Read-out in assay [16]: CD40, CD40 (gene 958)
Kind of assay: BSK_SAg_CD40: BioMAP Diversity Plus: SAg Assay for CD40 Biomarker Activity (AID 2283088). As to conditions: primary human HUVEC with PBMC; actives raise or lower the signal. In a few lines: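 Human umbilical vein endothelial cells co-cultured with PBMC; CD40 levels measured by ELISA with fluorescence read-out 24 h after chemical dosing. Gain or loss of signal fitted bidirectionally against DMSO baseline.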

Read-out in assay [17]: Monocyte Chemoattractant Protein-1 (MCP1), CCL2 (gene 6347)
Briefly: BSK_SAg_MCP1: BioMAP Diversity Plus: SAg Assay for Monocyte Chemoattractant Protein-1 (MCP1) Biomarker Activity (AID 2283090). The following applies: primary human HUVEC with PBMC; actives raise or lower the signal. In outline: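 Values derive from bidirectional fitting of ELISA-measured MCP1 against DMSO controls. Readings were taken 24 h after dosing human vascular endothelial cells co-cultured with peripheral blood mononuclear cells under superantigen stimulation.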

Read-out in assay [18]: E-selectin (Homo sapiens) (UniProt P16581)
Kind of assay: BSK_SAg_Eselectin: BioMAP Diversity Plus: SAg Assay for Eselectin Biomarker Activity (AID 2283091). As to conditions: primary human HUVEC with PBMC; actives raise or lower the signal. In a few lines:
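HUVEC co-cultured with PBMC, compound dosed then read at 24 h; E-selectin measured by ELISA. Activity fitted bidirectionally against DMSO as negative control and baseline.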

Read-out in a further assay: CD69, CD69 (gene 969)
Briefly: BSK_SAg_CD69: BioMAP Diversity Plus: SAg Assay for CD69 Biomarker Activity (AID 2283089). The following applies: primary human HUVEC with PBMC; actives raise or lower the signal. In a few lines:
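Primary human vascular co-culture (umbilical vein endothelium with peripheral blood mononuclear cells) exposed to test chemical for 24 h. CD69 levels quantified by fluorescence ELISA; DMSO served as negative control for bidirectional fitting.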

The structures appear in SMILES notation. Calls of active or inactive are those of the source. Rule for the calls: active = hit-call score of the fitted dose curve at least 0.9, where 1 is the maximum; inactive = score below 0.9.

Tumor necrosis factor (Homo sapiens), sequence (P01375 whole entry, looked up): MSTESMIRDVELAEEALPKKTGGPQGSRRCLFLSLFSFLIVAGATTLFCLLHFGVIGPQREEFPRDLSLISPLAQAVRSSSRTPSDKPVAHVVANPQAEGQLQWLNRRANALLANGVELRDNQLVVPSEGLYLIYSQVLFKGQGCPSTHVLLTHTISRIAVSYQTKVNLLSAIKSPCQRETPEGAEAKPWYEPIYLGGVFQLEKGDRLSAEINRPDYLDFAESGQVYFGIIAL
E-selectin (Homo sapiens), sequence (P16581 whole entry, looked up): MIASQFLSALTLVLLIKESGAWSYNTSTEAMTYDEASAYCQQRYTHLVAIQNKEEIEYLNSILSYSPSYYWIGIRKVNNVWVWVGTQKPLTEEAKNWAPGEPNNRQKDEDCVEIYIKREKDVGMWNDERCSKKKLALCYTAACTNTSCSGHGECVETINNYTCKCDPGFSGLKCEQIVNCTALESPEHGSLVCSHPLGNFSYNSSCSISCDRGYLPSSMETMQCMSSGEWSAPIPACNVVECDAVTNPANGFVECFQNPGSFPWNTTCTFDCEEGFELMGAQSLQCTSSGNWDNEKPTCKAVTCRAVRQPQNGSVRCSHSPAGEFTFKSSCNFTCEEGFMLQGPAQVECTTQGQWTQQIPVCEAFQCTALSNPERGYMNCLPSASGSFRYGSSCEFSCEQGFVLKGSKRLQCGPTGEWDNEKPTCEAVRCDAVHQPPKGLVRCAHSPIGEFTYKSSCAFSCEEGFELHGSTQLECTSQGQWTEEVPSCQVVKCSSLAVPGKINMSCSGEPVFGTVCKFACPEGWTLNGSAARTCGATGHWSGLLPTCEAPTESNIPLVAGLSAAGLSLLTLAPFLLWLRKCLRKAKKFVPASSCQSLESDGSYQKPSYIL

The AC50 is the concentration giving half of the maximal activity seen. On to `CCCCC(C#N)(Cn1cncn1)c1ccc(Cl)cc1` (stereo not drawn), for which the outcome is “inactive” in assay [1]; “inactive” in assay [2]; “inactive” in [3]; “inactive” in assay [4]; “inactive” with CD40, CD40 (gene 958) [5]; “inactive” in [6]. Also, the outcome in [7], in [8], in assay [9], in [10], in [12] and in assay [13] was inactive. The outcome in assay [14] is “inactive”; in [15], “inactive”; with CD38, CD38 (gene 952), “inactive”; with CD40, CD40 (gene 958) [16], “inactive”; in [17] it was “inactive”; in assay [18], “inactive”. In addition, the AC50 in [11] was 12 µM (active).
Turning to `N#Cc1c[nH]cc1-c1cccc2c1OC(F)(F)O2`, the result in assay [1], in assay [2], in assay [3], in assay [4], in [6] and in [7] was inactive. In addition, the outcome in assay [11], in [13] and in assay [18] was inactive. The AC50 in the assay with CD40, CD40 (gene 958) [5] was 7.2 µM (active); in assay [8], 8.62 µM (active); in assay [9] it was 14.8 µM (active); in [10], 17.9 µM (active); in assay [12] it was 26.3 µM (active); in assay [14], 29.8 µM (active). Also, the AC50 in assay [15] was 20 µM (active); in the assay with CD38, CD38 (gene 952), 29.1 µM (active); in the assay with CD40, CD40 (gene 958) [16], 20 µM (active); in assay [17] it was 20.4 µM (active).
Consider `CS(=O)(=O)c1cc(C(F)(F)F)ccc1C(=O)c1cnoc1C1CC1`, for which the outcome is “inactive” in [1]; “inactive” in [2]; “inactive” in assay [3]; “inactive” in assay [4]; “inactive” in the assay with CD40, CD40 (gene 958) [5]; “inactive” in assay [6]. Further, the result in [7], in assay [8], in [9], in assay [10], in assay [11] and in assay [12] was inactive. The outcome in [13] was “inactive”; in assay [14], “inactive”; in [15] it was “inactive”; with CD40, CD40 (gene 958) [16] it was “inactive”; with CD69, CD69 (gene 969), “inactive”; in [17] it was “inactive”. For the same compound, the outcome in [18] was inactive. The AC50 with CD38, CD38 (gene 952) was 5.57 µM (active).
